# Assay outcomes (PubChem)
# NPR1 antag = antagonists of human natriuretic peptide receptor Npr1 | P16066 | HEK293 hNpr1 GloSensor cGMP, ANP-stimulated luminescence | Potency, µM (highest dose often 46.3 µM), for inactives: top-dose activity change, negative = inhibition, most hits filed as inhibitors | actives 1.6% (n = 76,000); calls by dose curve; further: on the % scale 0 is the no-effect control and ±100 the full control effect; nearly all actives have a fitted effect of over 60% in size
# Target sequence (P16066 whole entry, looked up): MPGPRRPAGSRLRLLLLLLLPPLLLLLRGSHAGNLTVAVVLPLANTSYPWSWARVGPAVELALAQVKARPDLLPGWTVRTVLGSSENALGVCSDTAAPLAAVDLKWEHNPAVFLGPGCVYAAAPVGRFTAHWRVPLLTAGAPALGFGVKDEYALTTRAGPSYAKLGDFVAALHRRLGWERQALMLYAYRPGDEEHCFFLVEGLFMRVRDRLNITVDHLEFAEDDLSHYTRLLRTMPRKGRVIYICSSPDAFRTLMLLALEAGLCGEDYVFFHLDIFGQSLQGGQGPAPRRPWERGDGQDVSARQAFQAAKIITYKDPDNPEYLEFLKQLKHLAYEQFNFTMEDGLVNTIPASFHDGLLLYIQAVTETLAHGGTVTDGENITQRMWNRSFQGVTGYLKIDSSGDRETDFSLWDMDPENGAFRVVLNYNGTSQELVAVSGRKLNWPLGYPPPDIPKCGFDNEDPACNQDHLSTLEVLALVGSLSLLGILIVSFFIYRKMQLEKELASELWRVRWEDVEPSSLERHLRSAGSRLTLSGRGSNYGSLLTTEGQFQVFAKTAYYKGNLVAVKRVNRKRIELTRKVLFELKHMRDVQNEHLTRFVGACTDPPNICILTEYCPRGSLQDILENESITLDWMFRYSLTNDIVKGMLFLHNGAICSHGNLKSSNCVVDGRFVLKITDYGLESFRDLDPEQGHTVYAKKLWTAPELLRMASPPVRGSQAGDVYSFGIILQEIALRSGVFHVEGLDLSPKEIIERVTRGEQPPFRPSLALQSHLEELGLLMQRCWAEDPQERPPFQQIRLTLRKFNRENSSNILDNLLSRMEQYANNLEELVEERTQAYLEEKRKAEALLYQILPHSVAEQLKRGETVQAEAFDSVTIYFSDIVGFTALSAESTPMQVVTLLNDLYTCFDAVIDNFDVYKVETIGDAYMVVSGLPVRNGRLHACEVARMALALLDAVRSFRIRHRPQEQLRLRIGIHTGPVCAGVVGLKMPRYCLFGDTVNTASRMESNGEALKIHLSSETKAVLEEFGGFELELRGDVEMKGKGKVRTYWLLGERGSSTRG
#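 HEK293 cells stably expressing human Npr1 and cGMP GloSensor pGS-40F, loaded 2 h with 2% GloSensor reagent, given compound 30 min at room temperature. Luminescence read before and 20 min after 0.1 nM hNppA.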
# HEK293 tox = HEK 293 cell cytotoxicity. HEK 293 viability, ATP luminescence (CellTiter-Glo), 48-72 h. Potency, µM (titrated, usually from 115 µM), without a hit: at the top dose activity change, negative = cytotoxicity, hits mostly inhibitors. actives 6.6% (n = 94,000); further: on the % scale 0 is the no-effect control and ±100 the full control effect; nearly all actives have a fitted effect of over 60% in size
#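 HEK 293 cells seeded at 250 cells/well were exposed to compound for 48 or 72 hr at 37 degree Celsius. Viability taken as ATP content by CellTiter-Glo luminescence.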
# 3T3 cytotox = cytotoxic compounds in NIH 3T3 cells; Potency, µM (highest dose often 96.7 µM), for inactives: top-dose activity change, negative = cytotoxicity, usual class: inhibitors; AID 1345082; NIH 3T3 viability, CellTiter-Glo ATP luminescence, 48-72 h; actives 4.3% (n = 94,000); further: on the % scale 0 is the no-effect control and ±100 the full control effect; nearly all actives have a fitted effect of over 55% in size
#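 Luminescent ATP readout (CellTiter-Glo, 10 min RT) after 48 or 72 hr compound exposure of NIH 3T3 cells seeded at 400 cells/well in 1536-well format; quantitative HTS.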
# FLuc inh-1 = Photinus pyralis luciferase inhibition; purified P. pyralis luciferase, luminescence, biochemical; Potency, µM (series often up to 115 µM), most hits filed as inhibitors; actives 2.5% (n = 76,000); further: on the % scale 0 is the no-effect control and ±100 the full control effect; nearly all actives have a fitted effect of over 65% in size
#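 Biochemical qHTS: compound (6-point titration) added to 10uM D-luciferin plus 10uM ATP in Tris acetate pH 7.5 buffer with Mg, Tween-20 and BSA, then purified enzyme at 10nM; light output imaged.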
# FLuc SDR no ATP = stabilizes firefly luciferase without ATP | Potency, µM (series often up to 32.7 µM), for the others: top-dose activation (signal gain), actives largely listed as activators | shares compounds with FLuc inh-1 | Purified FLuc-C-HiBiT, Nano-Glo HiBiT luminescence, no ATP | actives 7.8% (n = 1,300); further: nearly all actives have a fitted effect of over 55% in size
# FLuc SDR ATP = stabilizes firefly luciferase with ATP present; actives 8.7% (n = 1,300); shares compounds with FLuc inh-1; purified FLuc-C-HiBiT + ATP, HiBiT complementation luminescence; Potency, µM (top dose mostly 32.7 µM), inactives show top-dose activation (gain of signal), hits mostly activators;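 further: signal reports ligand binding via conformational change of the enzyme rather than luciferase catalysis; % of control where 0% means no effect; nearly all actives have a fitted effect of over 55% in size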
# FLuc inh-2 = blocks firefly luciferase enzymatic activity | Potency, µM (top dose mostly 32.7 µM), inactives show at the highest dose activity change, negative = inhibition, usual class: inhibitors | purified FLuc-C-HiBiT enzyme, luciferin luminescence | shares compounds with FLuc inh-1 | actives 42% (n = 1,300); further: on the % scale 0 is the no-effect control and ±100 the full control effect; nearly all actives have a fitted effect of over 70% in size
# Active calls of the source: *; i = inactive; ? = inconclusive; / = no result given; [ ] = remark or other dose. This is a sample that favours compounds with a hit; in the whole collection about 11% have one here. Unless noted, the call rests on the fitted dose curve; in most records, active means well fitted curve in the direction sought with a large enough effect; inconclusive means small, poorly fitted or top-dose-only effect, or another doubt; inactive means no such curve, though single readings can be large; an effect the other way counts as inactive or inconclusive. Potency means the concentration at half of the fitted maximal effect.
SMILES,NPR1 antag,HEK293 tox,3T3 cytotox,FLuc inh-1,FLuc SDR no ATP,FLuc SDR ATP,FLuc inh-2
CC(=O)Nc1cccc(-c2cc3c(cn2)CN(Cc2ccccc2)CCN3)c1,2%[70.6 µM],?,?,14µM*,20%[49.3 µM],17%[49.3 µM],?
O=c1c2c3c(nn2ccn1Cc1cc(F)ccc1F)CCCC3,-6%,?,?,i,/,/,/
COc1ccc(-c2cc(N3CCCC(NC(=O)c4cccc5[nH]ccc45)C3)n[nH]2)cc1 (stereo unspecified),-25%,45µM*,35µM*,14µM*,14%,7%,?
CC(=O)NC1(C)CCN(Cc2cccc(-c3ccc4ccccc4c3)c2)C1 (stereo unspecified),?,35µM*,28µM*,1.8µM*,12%[49.3 µM],?,11µM*
CC1=C[C@@H](CN2CCC(CO)CC2)[C@H](C(C)C)C[C@H]1Cc1nnc(-c2ccc([N+](=O)[O-])cc2)o1,-2%,?,?,i,/,/,/
CCCC(=O)Nc1cnc(-c2ccc(C)cc2)nc1,?,?,-8%,2µM*,?,?,3.5µM*
Cc1ccn2c(Nc3ccc(C(C)C)cc3)c(-c3cccs3)nc2c1,/,/,/,/,17%,15%,?
C[C@@H]1CN(c2nc(-c3ccccc3)no2)CC[C@@]1(O)C1CCC1,5.6µM*,?,?,0.35µM*,?,?,1.8µM*
CCOc1ccc(C(=O)Nc2ccc(-c3nc4ccccc4s3)c(C)c2)cc1OCC,/,/,/,/,18%,11%,-10%
CC(=O)c1cccc(-c2nc3ccccc3s2)c1,/,/,/,/,?,?,9.9µM*
COCCCn1c(=O)c(C(=O)N2CCN(C(=O)OC)CC2)nc2cccnc21,/,i,-16%,/,/,/,/
COc1ccc(-n2nc(C)c([C@@H]3C=C[C@@H](NC(=O)NCc4ccccc4)C3)c2C)cc1,8.9µM*,?,?,1.1µM*,?,19%[49.3 µM],6.4µM*
O=C(CCCS(=O)(=O)c1ccc(Cl)cc1)Nc1ccc(O)c(-c2nc3ccccc3s2)c1,/,/,/,/,17%,10%,0%
COc1ccc(NC(=O)N2CCCCCC2c2nc(C)no2)cc1 (stereo unspecified),/,-1%,-4%,/,/,/,/
CCN(CCNC(=O)CCc1cc2cc(OC)ccc2[nH]c1=O)Cc1ccccc1,-1%,-3%,0%,i,/,/,/
O=C(Nc1ccc(Cl)cc1)C1CCN(C(=O)c2ncn3c2COC(c2ccccc2)C3)CC1 (stereo unspecified),?,6%,i,1.8µM*,14%,1.1µM*,1.8µM*
O=C(NCc1cccs1)c1ccc2nc(-c3cccnc3)oc2c1,/,-11%,-15%,/,/,/,/
N#Cc1c(-n2ncnc2-c2ccc(Br)cc2)sc2c1CCCCC2,/,/,/,/,23%,21%,9.9µM*
CCC(=O)N1CCc2c(C(=O)NCc3cc(OC)ccc3OC)cccc21,-3%,?,-18%,i,/,/,/
CCCNCc1ccc(-c2ccccc2)o1,-1%,-6%,i,i,/,/,/
COc1cccc(C(=O)NCCn2ccn3nc(-c4ccc(C)c(C)c4)cc3c2=O)c1OC,-12%,?,-23%,5.6µM*,23%,17%,7.9µM*
O=C(C1CCCCC1)N1CC[C@](O)(c2ccccc2)[C@H](N2CCCC2)C1,-6%,?,?,i,/,/,/
O=C1CC(c2ccccc2)N(Cc2ccncc2)CCCN(C(=O)C2(c3ccccc3)CC2)CCN1 (stereo unspecified),0%,?,?,i,/,/,/
